# Experimental data taken from PubChem BioAssay.
# Unmarked numbers belong to inactive results. Active and inactive are the calls of the source. Unless noted, no stated cut-off is given here; in the data, active means inhibition above about 36%; inactive means the rest.
# Assays:
# [1] = tested on: transactivating tegument protein VP16 (Human herpesvirus 1); experiment: VP16 transactivation reporter inhibitors, counter-screen for SRC2 inhibitor project, cell-based, luminescence, single concentration (AID 652007); conditions: cell-based VP16 transactivation luciferase reporter, at 8.9 µM, active compounds read high
# [2] = biological target: Nuclear receptor coactivator 2 (Homo sapiens) (UniProt Q15596); experiment: SRC2 coactivator transcriptional activity inhibitors, confirmation, cell-based, luminescence, HEK293, triplicate (AID 652008;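 active means mean inhibition above 46.5%, the solvent-only control mean plus 3 SD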;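 further: 0% = DMSO-treated cells and 100% = Gossypol at 36 µM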); conditions: HEK293 GAL4-SRC2 luciferase reporter, at 8.9 µM, active compounds read high
# Nuclear receptor coactivator 2 (Homo sapiens), sequence (Q15596 whole entry, looked up, the tested form may be a part): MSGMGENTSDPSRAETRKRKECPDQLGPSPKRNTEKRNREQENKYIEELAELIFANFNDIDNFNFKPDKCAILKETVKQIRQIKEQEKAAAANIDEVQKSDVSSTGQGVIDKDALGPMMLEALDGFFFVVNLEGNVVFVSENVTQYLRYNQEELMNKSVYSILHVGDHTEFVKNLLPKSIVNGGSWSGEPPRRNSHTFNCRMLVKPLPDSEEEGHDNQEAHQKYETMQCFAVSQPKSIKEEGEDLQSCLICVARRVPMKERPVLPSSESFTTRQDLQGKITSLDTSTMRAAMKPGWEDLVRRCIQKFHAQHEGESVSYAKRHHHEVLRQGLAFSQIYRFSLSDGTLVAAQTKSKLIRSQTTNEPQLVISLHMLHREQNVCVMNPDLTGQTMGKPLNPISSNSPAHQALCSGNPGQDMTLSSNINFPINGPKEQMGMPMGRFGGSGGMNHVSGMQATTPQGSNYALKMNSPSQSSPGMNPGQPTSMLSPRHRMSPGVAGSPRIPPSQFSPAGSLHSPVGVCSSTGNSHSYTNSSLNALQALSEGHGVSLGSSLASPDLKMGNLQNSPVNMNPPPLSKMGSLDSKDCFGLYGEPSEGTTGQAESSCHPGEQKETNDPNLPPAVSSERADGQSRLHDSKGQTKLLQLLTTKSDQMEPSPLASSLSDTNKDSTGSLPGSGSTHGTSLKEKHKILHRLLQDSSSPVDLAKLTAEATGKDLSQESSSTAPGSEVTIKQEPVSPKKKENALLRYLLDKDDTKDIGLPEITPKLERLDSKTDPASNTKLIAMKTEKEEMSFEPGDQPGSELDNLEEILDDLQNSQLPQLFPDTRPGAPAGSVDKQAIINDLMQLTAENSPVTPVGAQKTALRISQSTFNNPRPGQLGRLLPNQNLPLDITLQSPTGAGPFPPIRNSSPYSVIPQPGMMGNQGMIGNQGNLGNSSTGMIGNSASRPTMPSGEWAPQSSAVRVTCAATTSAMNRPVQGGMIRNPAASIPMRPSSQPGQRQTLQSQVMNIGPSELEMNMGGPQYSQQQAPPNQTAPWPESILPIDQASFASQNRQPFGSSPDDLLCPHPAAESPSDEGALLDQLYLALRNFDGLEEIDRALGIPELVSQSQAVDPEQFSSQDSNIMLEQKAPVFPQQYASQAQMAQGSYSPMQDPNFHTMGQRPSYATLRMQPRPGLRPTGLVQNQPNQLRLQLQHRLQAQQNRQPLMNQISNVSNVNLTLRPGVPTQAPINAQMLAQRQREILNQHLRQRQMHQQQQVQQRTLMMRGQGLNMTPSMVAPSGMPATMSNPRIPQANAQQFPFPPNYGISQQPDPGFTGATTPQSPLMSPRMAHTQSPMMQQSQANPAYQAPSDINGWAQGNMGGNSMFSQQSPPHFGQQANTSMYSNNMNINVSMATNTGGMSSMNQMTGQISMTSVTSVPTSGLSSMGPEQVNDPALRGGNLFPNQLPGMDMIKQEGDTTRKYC
Structure (SMILES),inhibition [1],inhibition [2]
CCOc1ccc(-c2c(C(=O)N/N=C/c3cccc(Br)c3)nnn2-c2nonc2N)cc1,-5.94%,-23.4%
COc1ccc(Cl)cc1C(=O)Nc1nc2ccccc2[nH]1,-42.5%,10.7%
C=C(C)C(=O)OC1(C(F)(F)F)Oc2cc(C)ccc2NC1=O (configuration not stated),-6.48%,17.5%
CC(=O)Nc1ccc(NC(=O)c2ccc(-c3ccnn3C)c3ccoc23)cc1,-6.57%,26.4%
CC(C)COc1ccc(C(=S)N2CCCC2)cc1,-1.55%,40.6%
O=C(O)/C=C/C(=O)N(CC1CCCO1)C1CC(=O)N(c2c(Cl)cccc2Cl)C1=O (configuration not stated),-22.7%,-29.3%
Cc1nc(NCc2ccco2)c2c(C)c(C)sc2n1,12%,38%
O=C(O)CCC(=O)Nc1ccc(NC(=O)c2ccc(Cl)cc2Cl)c(Cl)c1,-5.8%,-2.71%
CC(C)CC(NC(=O)c1ccco1)C(=O)Nc1ccc2c(c1)OCCO2 (configuration not stated),10.6%,7.27%
CCN(CC)S(=O)(=O)c1cccc(-n2c(O)c(C=Nc3ccccc3C(=O)O)c3ccccc3c2=O)c1,-0.6%,21.9%
CCNC(=O)NC(=O)C(C)OC(=O)CCCSc1nc2ccccc2s1 (configuration not stated),14.4%,22.5%
CC(C)(C)n1nc2c(c1NC(=O)c1cc([N+](=O)[O-])ccc1Cl)CS(=O)(=O)C2,25.2%,47.5% (active)
CC1=CC(C)(C)Nc2ccc(OC(=O)c3cccnc3)cc21,-32.4%,39.7%
COc1ccc(S(=O)(=O)Nc2ccc(C)cn2)cc1,-11.7%,-15.4%
O=C(N/N=C/c1ccc([N+](=O)[O-])o1)c1cc2ccccc2o1,21.6%,56.4% (active)
COCCN(C(=O)Cc1ccc(S(=O)(=O)N2CCOCC2)s1)c1c(N)n(CC(C)C)c(=O)[nH]c1=O,1.4%,-13.1%
CCOc1cc(NC(=S)NCc2ccco2)c(OCC)cc1NC(=O)CC,-10.4%,-9.88%
COc1ccc(C(=O)c2[nH]c(N)c(C(=O)NCCc3c[nH]c4ccccc34)c2-c2ccc(OC)c(OC)c2)cc1,-9.46%,-4.51%
CCc1cc2c(Sc3nc4ccccc4s3)ncnc2s1,36.6% (active),42.6%
Cc1nc(=O)c(-c2ccccc2)c(C)n1-c1ccccc1Cl,-4.06%,-36.8%
O=C(Cc1ccc(-c2ccccc2)cc1)NNC(=S)NCc1ccco1,-22.3%,-9.18%
CCOc1ccccc1N1CCN(C(=O)c2cc(-c3cc(OC)ccc3OC)nc3ccccc23)CC1,-6.34%,14.4%
C=CCN=C1NN=C(c2cc(C)n(CCOC)c2C)CS1,69.5% (active),86% (active)
Cc1cccc(C)c1NC(=O)CN1CCN(C/C=C/c2ccccc2)CC1,-15.1%,-3.36%

Structure (SMILES),inhibition [1],inhibition [2]
COc1cccc(/C=C2/SC(=S)N(CCCC(=O)Nc3ccc(O)cc3)C2=O)c1,51.1% (active),23.7%
CCC(C)(C(=O)NC1CCCCC1)N(Cc1cccs1)C(=O)CC1NC(=O)NC1=O (configuration not stated),-9.62%,-11.8%
O=C(CCc1nnc(C2CCCCC2)o1)N1CCC(Oc2cccnc2)CC1,1.02%,4.42%
COc1cccc(NC(=O)Nc2nnc(CC(=O)Nc3ccccc3)s2)c1,-11%,21.1%
CCOC(=O)C1=C(COC(=O)CCOc2cc(C)ccc2C)NC(=O)NC1C (configuration not stated),-6.92%,-29.2%
O=C(c1ccc(S(=O)(=O)NCc2ccco2)cc1)N1CCN(Cc2ccc3c(c2)OCO3)CC1,-2.59%,3.12%
CC(c1ccccc1)N1CCN(C(=O)CCl)CC1 (configuration not stated),17.4%,43.9%
CC(C)C(=O)Nc1ccc(C(=O)NCc2cccnc2)cc1,-2.6%,33.3%
CCOC(=O)c1c(NC(=O)/C=C/C(=O)O)sc(C)c1-c1ccc(C(C)(C)C)cc1,32.9%,17.2%
CCN(CC)Cc1nc2c(c(=O)[nH]1)C(CC)(CC)Cc1ccccc1-2,-14.9%,6.86%
CCOc1ccc(-c2cc(CCCC(=O)NCc3ccc(C)cc3)no2)cc1,31.4%,60.2% (active)
O=C(Cc1ccc(Cl)cc1)NCCc1cnc[nH]1,-16.2%,-12.5%
COc1ccc(OC)c(NC(=O)C(C)OC(=O)c2cc3ccccc3[nH]2)c1 (configuration not stated),-2.68%,17.6%
Cc1[nH]nc(-c2cccnc2)c1N=NN(C)C,10.9%,41.1%
CN(c1ccc(F)cc1)S(=O)(=O)c1ccc(Cl)c(C(=O)Nc2ccncc2)c1,-3.83%,26.5%
CCOC(=O)C1=CCN(S(=O)(=O)c2ccc(C)cc2)C1c1ccccc1F (configuration not stated),-19.3%,-7.88%
Cc1nnc(SCc2nc3sc(C(=O)O)c(C)c3c(=O)[nH]2)s1,21.2%,9.02%
O=C(CSc1nc2[nH]c(=O)[nH]c(=O)c2s1)Nc1cccc(F)c1,0.35%,-0.5%
Cc1cccc(C)c1Nc1nnc(SC(C)C(=O)Nc2c(C)n(C)n(-c3ccccc3)c2=O)s1 (configuration not stated),-15.1%,-13.2%
O=[N+]([O-])c1cccc2c(N3CCCC3)ccnc12,11.7%,-23.4%
COC(=O)c1ccc(NC(=O)c2nc(S(=O)(=O)Cc3cccc(C)c3)ncc2Cl)cc1,46% (active),53.4% (active)
CCCCC(=O)NC(c1ccccc1OC)c1ccc2cccnc2c1O (configuration not stated),-16.1%,28.1%
Cn1c(=O)c2c(ncn2CCOc2cccc(Br)c2)n(C)c1=O,2.33%,2.64%
Cc1c(CCC(=O)O)c(=O)oc2cc3oc4c(c3cc12)CCCC4,49.3% (active),69.2% (active)

Structure (SMILES),inhibition [1],inhibition [2]
CCOC(=O)Cn1c(=O)c2c(nc(N3CCCCC3)n2Cc2ccccc2)n(C)c1=O,-5.76%,4.93%
C=C1CC2(OC1=O)c1ccccc1CCc1ccccc12,49.2% (active),29.7%
CC1(C)CC(=O)C/C(=N/Nc2nc3ccccc3s2)C1,-61.5%,-13.5%
C=CCc1cccc2cc(C(=O)Nc3ccc(CC(=O)O)cc3)c(=O)oc12,12%,25.6%
COc1ccc2cc3cc(C(=O)Nc4ccc5c(c4)OCO5)oc3nc2c1,-29.9%,-32%
CCC(C)(C)c1ccc(Oc2ccc(NC(=O)COC(=O)C3=COCCO3)cc2)cc1,33.8%,46.5%
COc1ccc([N+](=O)[O-])c(S(=O)(=O)c2ccc(Cl)cc2)n1,8.89%,52.3% (active)
COc1ccccc1NS(=O)(=O)c1ccc(C)c(C(=O)NC2CCN(Cc3ccccc3)CC2)c1,17.2%,36.4%
Cc1ccc(N(C(=O)c2ccc3c(c2)OCO3)C2C=CS(=O)(=O)C2)cc1C (configuration not stated),0.8%,-17.6%
Cc1nc2cc(-c3ccccc3)nn2c(C)c1CCC(=O)N1CCN(c2ccccc2)CC1,3.67%,52.6% (active)
C=C1C(=O)O[C@@H]2C[C@@H](C)[C@@H]3C=CC(=O)[C@@]3(C)[C@@H](OC(C)=O)[C@H]12,96% (active),91% (active)
C=CCNc1nc2ccccc2nc1NS(=O)(=O)c1ccc(Cl)cc1,-13.4%,-1.65%
Cc1ccc(NCC(=O)Nc2cccc(F)c2)cc1S(=O)(=O)N1CCCCCC1,15.9%,3.72%
Cc1nc([N+](=O)[O-])c(Sc2nc3ccc([N+](=O)[O-])cc3[nH]2)n1Cc1ccccc1,-6.71%,46.7% (active)
Cc1ccc(NC(=O)c2nc(S(=O)(=O)Cc3ccccc3)ncc2Cl)cc1,56.5% (active),74.4% (active)
c1ccc(-c2csc3ncnc(NCc4ccccn4)c23)cc1,-7.12%,4.33%
Cc1ccc(/C=C2/SC(=S)N(CCCC(=O)Nc3cc([N+](=O)[O-])ccc3O)C2=O)cc1,27.4%,49.7% (active)
O=C(CN1C(=O)NC2(CCCCC2)C1=O)Oc1ccc2c(C(F)(F)F)cc(=O)oc2c1,-11.6%,-1.74%
Cc1nc([N+](=O)[O-])c(C(=O)OCc2ccccc2F)n1C,-22.8%,1.38%
O=C(Cn1cnc2ccccc21)N/N=C/C(Br)=C/c1ccccc1,-14%,-5.7%
O=C(NC1CC1)c1ccc2c(c1)N(Cc1ccc(Cl)cc1)CCS2,4.34%,18.6%
CC(=O)OC1CCC2(C)C(CCC3C4CC=C(C(C)=O)C4(C)OC(=O)CC32)C1 (configuration not stated),20.8%,16.1%
O=C(CCCN1C(=O)/C(=C/c2ccccc2Cl)SC1=S)NNC(=O)c1ccccc1,61.2% (active),73% (active)
